Screens from PubChem.
AddAB inh = less growth of phage-infected E. coli with AddAB. E. coli expressing H. pylori AddAB, absorbance growth. inhibition, % at 11.9 µM. 330,000 compounds, 0.29% hits; in the data active = inhibition above about 12%
Tat export inh = E. coli Tat transport inhibition | E. coli MC4100 TorA-mCherry Tat export, fluorescence | AID 488895 | inhibition, % at 10 µM | 340,000 compounds, 0.036% hits;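 active = mean replicate inhibition at least 50% and at least half of replicates individually reaching 50%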;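 also: exported cargo escapes ClpAP degradation while cytoplasmic cargo is degraded and loses fluorescence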
phage Ecoli inh = E. coli growth loss with phage present. growth absorbance. inhibition, % at 11.9 µM. 360,000 compounds, 0.26% hits. AID 651602; in the data active = inhibition above about 11%
E coli growth-1 = counter-screen for AddAB inhibitors: E. coli growth inhibition. inhibition, % at 11.9 µM. AID 449728. E. coli V3065 growth, OD600 absorbance, 18 h. 330,000 compounds, 0.27% hits;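 active = inhibition above the campaign's mean inhibition across all tested compounds plus 3 SD, cut at about 9.9% in these data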;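 also: uninfected addAB+ strain grown without phage in ampicillin broth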
E coli growth-2 = inhibitors of Escherichia coli growth | OD600, 23 h; stronger effect = lower value | OD600 absorbance (concentration not given with the values) | 330,000 compounds, 0.21% hits | AID 1053175;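 active = OD600 absorbance below the run mean of sample wells minus 3.6 SD, in any replicate, cut at about 0.56 in these data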
Of the large screens only hits and unclear results are named; the others gave an inactive call. Rows were chosen to be rich in hits. Some 0.5% of all compounds tested hit in one or more screens of this group.

CC(=O)NC1=NC(=O)C(=CN2CCOCC2)S1	none (no result: AddAB inh, Tat export inh, phage Ecoli inh, E coli growth-1)
O=C1C=C(c2ccc3[nH]ccc3c2)CC(c2ccc(Cl)cc2)C1 (stereo unspecified)	none (no result: AddAB inh, Tat export inh, phage Ecoli inh, E coli growth-1)
CCn1cc(C(=O)NC2CCCCC2C)c(=O)c2ccc(C)nc21 (stereo unspecified)	E coli growth-2 0.0585
O=C(CNCc1ccccc1Cl)Nc1cc(S(=O)(=O)N2CCOCC2)ccc1Cl	none
CC1NC(=O)c2cc([N+](=O)[O-])cc(F)c2NCCCC(C(N)=O)NC(=O)C(CC(N)=O)NC1=O (stereo unspecified)	none (no result: AddAB inh, Tat export inh, phage Ecoli inh, E coli growth-1)
O=C(NNc1ccc(O)cc1)c1ccc(Br)cc1	E coli growth-2 0.436
O=C(NN=C/C(Br)=C\c1ccccc1)c1ccc2nc[nH]c2c1	none (no result: AddAB inh, Tat export inh, phage Ecoli inh, E coli growth-1)
CCCCNC(=S)Nc1ccc(Cl)cc1	none
CC(C)C[C@@H]1CN=C(N)N1C[C@@H]1CCCN1C[C@@H](C(C)C)N1C[C@@H](Cc2ccccc2)N(CCc2ccc(Cl)c(Cl)c2)C1=N	E coli growth-2 0.07
O=C(Oc1ccc(Cl)c2cccnc12)c1cccc([N+](=O)[O-])c1	E coli growth-2 0.507
O=C(O)CCCCCN1C(=O)C(O)=C(C(=O)C=Cc2ccccc2)C1c1cccc([N+](=O)[O-])c1 (stereo unspecified)	none (no result: AddAB inh, Tat export inh, phage Ecoli inh, E coli growth-1)
Oc1c(CN2CCCCC2)cc(Br)c2cccnc12	E coli growth-2 0.17
CCn1cc(C(=O)OCC(=O)NCc2ccccc2Cl)c(=O)c2ccc(C)nc21	E coli growth-2 0.51
Cc1cc2nc3c(=O)[nH]c(=S)[nH]c3nc2cc1NC(=O)C(F)(F)F	E coli growth-1 10
Cc1cnnn1-c1ccc(C(=O)CCl)cc1	E coli growth-2 0.508
N#CC(C#N)=NNc1ccc([N+](=O)[O-])cc1	E coli growth-2 0.33
NC(=O)c1oc2ccccc2c1NC(=O)c1ccc(F)cc1	none
CCCCCCCCCCCCN1[C@@H](CC(=O)O)c2cc(C(F)(F)F)ccc2S1(=O)=O	Tat export inh 52 (no result: E coli growth-2)
Cc1ccc(Nc2c(-c3ccccn3)nc3cccc(C)n23)cc1	E coli growth-2 0.28
CCCCCCN1Cc2ccccc2C1	none
COc1cccc(-c2cnc(C(O)c3ccc(F)cc3)[nH]2)c1 (stereo unspecified)	none (no result: AddAB inh, Tat export inh, E coli growth-1, E coli growth-2)
COc1cccc(C(NC(C)=O)c2ccc3cccnc3c2O)c1 (stereo unspecified)	none (no result: E coli growth-2)
O=C(CCCCCNC(=O)c1ccccc1Cl)NN=Cc1ccco1	none (no result: AddAB inh, Tat export inh, phage Ecoli inh, E coli growth-1)
O=C(c1ccc(O)c(Br)c1)c1cc(Br)ccc1O	E coli growth-2 0.394 (no result: AddAB inh, E coli growth-1)
O=C1OCC(CO)(CO)N=C1NNc1ccc(Cl)c(Cl)c1	E coli growth-2 0.18
COC(CNc1ncnc2sc(-c3ccccc3)cc12)OC	Tat export inh 58.2
CCC(C)C(NC(=O)C(=Cc1ccccc1)NC(=O)c1ccc(OC)cc1)C(=O)O (stereo unspecified)	none (no result: AddAB inh, Tat export inh, phage Ecoli inh, E coli growth-1)
N#Cc1ccc(-c2nc3cc(Cl)ccc3c(=O)n2O)cc1	none
Nn1c(SCc2cccc(F)c2)nnc1-c1ccncc1	none
Cc1c(C)c2cccnc2c2ncccc12	AddAB inh 47, E coli growth-1 47, E coli growth-2 0.25 (no result: phage Ecoli inh)
Cc1ccc(NC(=S)NC(CO)C(O)c2ccc([N+](=O)[O-])cc2)cc1 (stereo unspecified)	none
C(=NNc1nncc2ccccc12)c1ccccn1	E coli growth-2 0.495 (no result: AddAB inh, Tat export inh, phage Ecoli inh, E coli growth-1)
COc1ccc(OCCCC(=O)ON=C(N)c2ccccc2C)cc1	none
CC(C)(C)c1ccc(-c2nn(CCC#N)cc2C=NO)cc1	none (no result: AddAB inh, Tat export inh, phage Ecoli inh, E coli growth-1)
CC(=O)NCc1ccc(C(=O)CCl)s1	E coli growth-2 0.49
C=CCn1c(SCC(=O)NC2CCCC2)nnc1-c1ccccn1	none
COc1ccc(C=NNC(=O)CCSc2nc3ccccc3s2)cc1	none (no result: AddAB inh, Tat export inh, phage Ecoli inh, E coli growth-1)
CC1(C)CC(=O)C=C(NCCN2CCN(C(=O)Nc3ccccc3)CC2)C1	Tat export inh 52.3
COc1cc(C)c(Cc2cnc(N)nc2N)cc1OC	AddAB inh 100, E coli growth-1 101 (no result: Tat export inh, phage Ecoli inh, E coli growth-2)
O=C(NNC(=O)c1cccc2ccccc12)c1ccc(Cl)cc1Cl	none (no result: AddAB inh, E coli growth-1)
C#CCOCCOCCOCCNc1nc(N2CCN(C(=O)C(CCC(=O)O)n3cc(C(N)CCCCN)nn3)CC2)nc(N2CCN(C(=O)C(CC(N)=O)n3cc(C(N)C(C)CC)nn3)CC2)n1 (stereo unspecified)	none (no result: AddAB inh, Tat export inh, phage Ecoli inh, E coli growth-1)
CC(=O)c1ccc(-n2nncc2C(C)(C)C)cc1	none
Cc1ccc(-c2csc(N=C(N)N)n2)c(C)c1	E coli growth-2 0.44 (no result: Tat export inh)
CO/N=C(/C(=O)N[C@@H]1C(=O)N2C(C(=O)O)=CCS[C@H]12)c1cnc(N)s1	AddAB inh 100.0, E coli growth-1 100.3 (no result: Tat export inh, phage Ecoli inh, E coli growth-2)
CCN1C(=Cc2ccc3ccccc3[n+]2CC)Sc2cc(C)ccc21	E coli growth-2 0.362 (no result: AddAB inh, Tat export inh, phage Ecoli inh, E coli growth-1)
Cc1cc(C=Nn2c(COc3ccccc3)nc3ccccc3c2=O)c(O)c([N+](=O)[O-])c1	none (no result: AddAB inh, Tat export inh, phage Ecoli inh, E coli growth-1)
Cc1cc(C)c(S(=O)(=O)NN=Cc2ccc([N+](=O)[O-])o2)c(C)c1	E coli growth-2 0.51 (no result: AddAB inh, Tat export inh, phage Ecoli inh, E coli growth-1)
C=CC1=C(C(=O)O)N2C(=O)C(NC(=O)C(=NOCC(=O)O)c3csc(N)n3)C2SC1 (stereo unspecified)	E coli growth-2 0.062 (no result: AddAB inh, Tat export inh, phage Ecoli inh, E coli growth-1)
NS(=O)(=O)c1ccc(N=Nc2ccc(O)c3ncccc23)cc1	none
CCCCCCCCCCCCCCCC[n+]1cccc2ccccc21	E coli growth-2 0.092
CC(CN1CCC(Cc2ccccc2)CC1)C(O)c1ccc(O)cc1 (stereo unspecified)	none (no result: AddAB inh, Tat export inh, phage Ecoli inh, E coli growth-1)
CCCCC(=O)O[C@]1(C(=O)CO)CCC2C3CCC4=CC(=O)CC[C@]4(C)C3C(O)C[C@@]21C (stereo partly specified)	none (no result: AddAB inh, Tat export inh, phage Ecoli inh, E coli growth-1)
CCN1/C(=C/c2ccc3cc(C)ccc3[n+]2CC)Sc2ccc3sccc3c21	E coli growth-2 0.326 (no result: phage Ecoli inh)
CN1CC2C3C(=O)N(Cc4ccccc4)C(=O)C3[C@](C)(C1=O)N2C(=O)c1ccc(F)cc1 (stereo partly specified)	none (no result: AddAB inh, Tat export inh, phage Ecoli inh, E coli growth-1)
O=C(NN=C/C(Br)=C/c1ccccc1)c1ccncc1	E coli growth-2 0.46 (no result: AddAB inh, Tat export inh, phage Ecoli inh, E coli growth-1)
Cc1cccc(-c2nnc(NC(=O)c3ccc(Cl)cc3)o2)c1	E coli growth-2 0.517
O=C(NC(=S)NNC(=O)c1ccccc1O)c1ccc([N+](=O)[O-])cc1	E coli growth-1 16.1 (no result: E coli growth-2)
Cc1cc(Cl)ccc1NNC(=O)c1cccs1	none
CCCCOC(=O)c1ccc(NC(=S)N2CCN(c3ncc4c(=O)c(C(=O)O)cn(CC)c4n3)CC2)cc1	none
C[C@]12C(=O)N(c3ccccc3)C(=O)N1C1c3ccccc3OCC1C2c1ccccc1 (stereo partly specified)	none (no result: AddAB inh, Tat export inh, phage Ecoli inh, E coli growth-1)
CC(C)CC(CSc1ccccc1)N1CCN(CC(C)C)CCC1=O (stereo unspecified)	none (no result: AddAB inh, Tat export inh, phage Ecoli inh, E coli growth-1)
Cc1nnc(SCC2=C(C(=O)O)N3C(=O)C(NC(=O)COc4ccccc4)C3SC2)s1 (stereo unspecified)	E coli growth-2 0.5 (no result: AddAB inh, E coli growth-1)
CCn1c(CCn2c3ccccc3c3ccccc32)n[nH]c1=S	Tat export inh 50.3
COc1cc(C=NNC(=O)c2ccc(Cl)c(S(N)(=O)=O)c2)ccc1OCC(N)=O	none (no result: AddAB inh, Tat export inh, phage Ecoli inh, E coli growth-1)
